# The panel holds about 79,000 compounds, 15% with a hit somewhere; the sample as a whole holds those more often. A number with no mark means an inactive call. Calls of active or inactive are those of the source. No stated cut-off is given here; in the data, active means growth inhibition above about 70%; inactive means the rest.
# Experiments:
# [1] = NCI Yeast Anticancer Drug Screen. Data for the rad50 strain (AID 155);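 further: 0% = growth of vehicle-only cultures of the same strain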; conditions: S. cerevisiae rad50 strain growth inhibition; at 50.0 µM; stronger effect = higher value
# How it was run: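 Readout: growth inhibition relative to vehicle-treated cultures. Compound exposure was carried out in a genetically defined yeast strain deficient in DNA damage repair.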
# [2] = NCI Yeast Anticancer Drug Screen. Data for the mec2-1 strain (AID 157); conditions: S. cerevisiae mec2-1 strain, at 50.0 µM, stronger effect = higher value
# How it was run: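 Strain: mec2-1 (DNA repair/cell cycle alteration). Compound exposure, then growth measured; inhibition expressed relative to vehicle.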
# [3] = NCI Yeast Anticancer Drug Screen. Data for the sgs1 mgt1 strain (AID 161);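 further: 0% = growth of cultures given vehicle only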; conditions: S. cerevisiae sgs1 mgt1 strain, at 50.0 µM, stronger effect = higher value
# How it was run: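 Mutant yeast exposed to compound; growth scored against vehicle-only wells.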
# [4] = NCI Yeast Anticancer Drug Screen. Data for the cln2 rad14 strain (AID 165);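 further: 0% = growth equal to vehicle treated cultures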; conditions: S. cerevisiae cln2 rad14 strain, at 50.0 µM, stronger effect = higher value
# How it was run: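 Compounds are applied to the cln2 rad14 yeast strain, and growth is then compared with that of vehicle-treated cultures to give inhibition.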
# [5] = NCI Yeast Anticancer Drug Screen. Data for the bub3 strain (AID 167); conditions: S. cerevisiae bub3 mutant strain, at 50.0 µM, stronger effect = higher value
# How it was run: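 Readout: yeast growth inhibition, expressed relative to vehicle-only wells. The test organism is a mutant strain from a panel with lesions in DNA repair or checkpoint genes.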
# [6] = NCI Yeast Anticancer Drug Screen. Data for the mlh1 rad18 strain (AID 175); conditions: S. cerevisiae mlh1 rad18 strain growth inhibition; at 50.0 µM; stronger effect = higher value
# How it was run: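 Read-out is yeast growth inhibition, calculated against vehicle-only controls. The compound was applied to a strain engineered with DNA damage repair alterations.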
SMILES,growth inhibition [1],growth inhibition [2],growth inhibition [3],growth inhibition [4],growth inhibition [5],growth inhibition [6]
CCOC(=O)C(CC(c1ccc2c(c1)OCO2)C(C(=O)OCC)[N+](=O)[O-])C(=O)OCC (stereo not given),61.2%,23.9%,58.6%,27.3%,15.6%,39.3%
C=CCC(CC=C)(C(=O)Nc1ccc2nc(C)cc(N)c2c1)C(=O)Nc1ccc2nc(C)cc(N)c2c1,2.05%,24.7%,22.1%,20.1%,12.4%,-10.1%
Nc1ccc2c(c1)Cc1c-2cc(Br)c(N)c1Br,4.95%,-6.85%,9.5%,-39.2%,1.9%,-6.75%
O=S(=O)(c1ccc(Cl)cc1)N1CCN(S(=O)(=O)c2ccc(Cl)cc2)C1,2.05%,8.1%,-14.3%,-21.6%,-0.05%,15.6%
N#CCCc1ccc[nH]1,-15.8%,-8.45%,-7.95%,10.6%,5.6%,-5.85%
Nc1nc(-c2ccccc2)c(N=Nc2cc(Cl)ccc2Cl)s1,4.5%,1%,-2.3%,-5.05%,8.2%,-2.1%
O=C1c2ccccc2S[C@@H](O)[C@@H]2CCCN12,-31.9%,-13.7%,-64.7%,-13.7%,-41.8%,-41.7%
Clc1ccc(OCc2nnc3n2N=C(c2ccccc2)CS3)cc1,36.5%,7.1%,15.9%,36.2%,23.5%,15.9%
Clc1ccc(N=C2CCCCC2)cc1,12.4%,-12.5%,-0.2%,8.45%,-18.2%,1.9%
CN(C)CCCOC(=O)C(O)(Cc1ccccc1)C1CC1 (stereo not given),10.7%,15.4%,6.25%,5.35%,28.6%,15.1%
C[N+](C)(CCOc1ccccc1)Cc1ccccc1,55%,25.8%,39.3%,26.8%,48%,31.5%
Cc1cc(N(CCC#N)CCC#N)ccc1/C=C(\NC(=O)/C=C/c1ccccc1)C(=O)Nc1ccc(Cl)cc1,-7.1%,-15.1%,2.2%,1.7%,3.9%,-1.65%
CCCCCCCCOC(=O)Nc1cccc2ccccc12,-12.8%,-11.2%,-2.6%,-39.7%,-4.35%,-9.2%
CCSc1n[nH]c(=O)nc1SC,4.3%,-3.25%,-3.9%,-67%,-19.5%,-0.35%
N#Cc1sc2c(c1OC(=O)c1ccccc1)c(=O)n(-c1ccccc1)c(=S)n2-c1ccccc1,-2.65%,10.8%,3.45%,-12.4%,-5.95%,18%
CC1=CC(=O)C(=CN2C(=O)/C(=C\c3cccnc3)NC2=S)C(=O)O1,-21.2%,-12.2%,-18.9%,-20.1%,-3.7%,-21.9%
CCCN(C(=O)c1ccccc1)C(C#N)c1ccc(C(C#N)N(CCC)C(=O)c2ccccc2)cc1 (stereo not given),7%,1.2%,-24.4%,-10.9%,-11.8%,-32.5%
COc1cc(C(SCc2ccccc2)SCc2ccccc2)ccc1O,28.6%,12.2%,30.9%,28.6%,17.4%,28.6%
Cc1cc(C(=O)C=[N+]=[N-])c(CN2C(=O)c3ccccc3C2=O)c(=O)n1C,-0.8%,-9.55%,-3.4%,5.95%,-13.5%,1.4%
CC(C)=C1CC(=O)NC1=O,-10.8%,17.1%,-3.2%,6.35%,-6.05%,0.55%

SMILES,growth inhibition [1],growth inhibition [2],growth inhibition [3],growth inhibition [4],growth inhibition [5],growth inhibition [6]
O=C1c2cc([N+](=O)[O-])cc3cc([N+](=O)[O-])cc(c23)C(=O)N1CCNCCNCCNCCN1C(=O)c2cc([N+](=O)[O-])cc3cc([N+](=O)[O-])cc(c23)C1=O,85.1% (active),90.4% (active),91.5% (active),90.8% (active),89% (active),86.1% (active)
Clc1ccc(/C=N/N2CCN(/N=C/c3ccc(Cl)cc3)CC2)cc1,-3.1%,-10.3%,-0.2%,-5.35%,13.2%,-15%
Cn1cnc(CCc2ccccc2)n1,-8.95%,-3.05%,-24.2%,-19%,-24.1%,-11.2%
C/C(CC(=O)Nc1ccc(C)cc1C)=N/N=C(N)N,-10.8%,-17.2%,-15.2%,15.4%,-17.7%,-17.1%
O=C(Nc1cccc([N+](=O)[O-])c1)Nc1ccccc1F,11.7%,10%,14.1%,10.5%,19.2%,9.55%
C/C(C(=O)O)=C1\N=C(N)NC1=O,-3.25%,-2.9%,-5.5%,-36.9%,-17.9%,-14.4%
COc1ccc(NC(=O)NNS(=O)(=O)c2ccc(C)cc2)cc1,10.1%,6.15%,6.6%,4.9%,13.9%,-36.9%
COc1ccc(NC(=O)c2oc3cc(O)ccc3c(=O)c2C)c([N+](=O)[O-])c1,0.65%,-1.8%,11.5%,11.9%,-15.2%,2.2%
Nc1ccccc1C(=O)Nc1ccc(Cl)cc1C(=O)O,-7%,-3%,-14.2%,-14.8%,2.65%,-5.1%
O=C1OC(=O)C2C1N=NC2(c1ccccc1)c1ccccc1 (stereo not given),47.3%,26%,22.1%,-19.3%,-1.15%,39.8%
CCN(CC)CCNc1cc(C)nc(/N=C(\N)Nc2ccc(Cl)cc2)n1,23.9%,1.05%,18.1%,-14.8%,11.6%,30.8%
CC(=O)[OH+]c1c(I)cc(I)cc1C(=O)[O-].CC(=O)[OH+]c1c(I)cc(I)cc1C(=O)[O-].[Cu+2],-8.15%,2.3%,-5.8%,-5%,11.5%,4.95%
CCCCSc1n[nH]c(C2CCC(=O)N2Cc2ccccc2)n1 (stereo not given),-14.8%,-19.1%,-0.8%,-12.9%,-3.5%,-6%
O=C1c2ccccc2C(=O)c2[nH]ncc21,18.4%,13.8%,-3.25%,-61.6%,10.1%,-1.8%
Cc1c(Cl)ccc2nc3ccccc3nc12,32.4%,18.8%,12.7%,-4.85%,61.6%,34.5%
CC(=O)C1=C(C)Cn2c(=O)c3ccccc3c(=O)n2C1,-4.7%,-18.5%,-10.7%,10%,-15.7%,-0.05%
CC(=O)OC1CC(O)CC2=CCC3C4CCC(C(C)(O)C(O)CC5COC(=O)C5C)C4(C)CCC3C21C (stereo not given),6.8%,5.4%,14.6%,3.45%,-32.1%,-30.1%
C=C1CC2(CC(c3ccccc3Cl)OC(c3ccccc3Cl)C2)OC1=O (stereo not given),27.2%,47.2%,23.2%,33.2%,20.7%,18.8%
O=C(O)C1=C(c2ccccc2)C=C(c2ccccc2)C1,0%,0.2%,12.8%,-33%,48%,28.9%
COC1OC(COC(=O)c2ccc([N+](=O)[O-])cc2)C(O)C1SC#N (stereo not given),43.5%,-2.3%,41.3%,-10.1%,13.2%,42.8%
